# Results reported in the supplement of paper PMC12494721.
# Where a name gives a salt, the structure may show the parent alone. Values without a mark were called inactive.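 The calls were made as follows: for the amine columns active = adjusted P below 0.05 in both replicates with a change the same way and a mean fold change under 0.8 or over 1.25; inactive = the rest.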
# Tested on: Clostridium sporogenes DSM 1664
# Assay: fold change of Tryptamine concentration vs plate DMSO controls (fold change (ratio)); higher = more amine produced, active = hit call of the paper (significant change in both replicates, either direction)
# Details: incubation time: 27 h, anaerobic, 37 °C
# Outline: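 Amine values are fold changes relative to DMSO-only wells on the same plate. They derive from 27 h, 37 °C anaerobic mGAM cultures of four gut bacterial strains in 80 µL wells, dosed at 20 µM final, or 50 µM final for sweeteners. Extraction of the whole culture, LC–triple-quadrupole MS in dynamic MRM mode, external calibration curves and within-batch drift correction were used, with 2 biological replicates averaged.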
row,SMILES,fold change of Tryptamine concentration
1,CCCSS/C(CCO)=C(/C)N(C=O)Cc1cnc(C)nc1N [Prosultiamine] (20 µM),1.09
2,CN(C)CCOC(c1ccccc1)c1ccccc1.Cn1c(=O)c2[nH]c(Cl)nc2n(C)c1=O [Dimenhydrinate] (20 µM),1.02
3,CCCCCCCN(CC)CCCC(O)c1ccc(NS(C)(=O)=O)cc1 (stereo unspecified) [Ibutilide fumarate] (20 µM),0.904
4,Cc1cccc(Nc2ccncc2S(=O)(=O)NC(=O)NC(C)C)c1 [Torsemide] (20 µM),1.05
5,C=C1c2cccc(O)c2C(O)=C2C(=O)[C@]3(O)C(O)=C(C(N)=O)C(=O)[C@@H](N(C)C)[C@@H]3[C@@H](O)[C@H]12 [Methacycline hydrochloride] (20 µM),0.0282 (active)
6,O=C(O)CNC(=O)C(CS)Cc1ccccc1 (stereo unspecified) [Thiorphan] (20 µM),1.22
7,CCn1cc(C(=O)O)c(=O)c2cc(F)c(N3CCNCC3)nc21 [Enoxacin] (20 µM),0.0679 (active)
8,Cc1ccc(-c2ncc(Cl)cc2-c2ccc(S(C)(=O)=O)cc2)cn1 [Etoricoxib] (20 µM),1.16
9,CNC(=O)OCc1cccc(COC(=O)NC)n1 [Pyricarbate] (20 µM),0.953
10,N#Cc1cc(NC(=O)C(=O)O)c(Cl)c(NC(=O)C(=O)O)c1 [Lodoxamide] (20 µM),1.05
11,CNC1(C)C2CCC(C2)C1(C)C (stereo unspecified) [Mecamylamine hydrochloride] (20 µM),1.06
12,CCOC(=O)[C@H](CCc1ccccc1)N[C@@H](C)C(=O)N(CC(=O)O)C1Cc2ccccc2C1 [Delapril Hydrochloride] (20 µM),0.958
13,CN1[C@@H]2CC[C@H]1C[C@@H](OC(c1ccccc1)c1ccccc1)C2 [Benztropine mesylate] (20 µM),1.03
14,C[N+]1(CCCCC[N+]2(C)CCCC2)CCCC1 [Pentolinium bitartrate] (20 µM),1.08
15,CC(=O)Oc1cc(C(F)(F)F)ccc1C(=O)O [Triflusal] (20 µM),1.03
16,COc1ccc2cc(CCC(C)=O)ccc2c1 [Nabumetone] (20 µM),0.926

row,SMILES,fold change of Tryptamine concentration
1,CN1C(=O)CC(c2ccccc2)C1=O (stereo unspecified) [Phensuximide] (20 µM),1.03
2,CC(N)CCCC(C)(C)O (stereo unspecified) [Heptaminol hydrochloride] (20 µM),0.988
3,CN(C)CCOC(c1ccc(Cl)cc1)c1ccccn1 (stereo unspecified) [Carbinoxamine maleate salt] (20 µM),0.981
4,C=CCN1CCCC1CNC(=O)c1cc2nn[nH]c2cc1OC (stereo unspecified) [Alizapride hydrochloride] (20 µM),0.964
5,CC1(C)O[C@@H]2C[C@H]3[C@@H]4C[C@H](F)C5=CC(=O)C=C[C@]5(C)[C@H]4[C@@H](O)C[C@]3(C)[C@]2(C(=O)CO)O1 [Flunisolide] (20 µM),1.03
6,C=CC(N)CCC(=O)O (stereo unspecified) [Vigabatrin hydrochloride] (20 µM),0.993
7,CC(N)C12CC3CC(CC(C3)C1)C2 (stereo unspecified) [Rimantadine hydrochloride] (20 µM),0.984
8,O=C(O)c1cc(-c2ccc(F)cc2F)ccc1O [Diflunisal] (20 µM),1.01
9,OC[C@H]1O[C@@H](O[C@@H]2[C@@H](CO)OC(O)(CO)[C@H]2O)[C@H](O)[C@@H](O)[C@H]1O (mixture of isomers) [Lactulose] (50 µM),0.98
10,COc1ccc2c3c1O[C@H]1C[C@@H](O)C=C[C@@]31CCN(C)C2 [Galanthamine hydrobromide] (20 µM),1.01
11,O=C(CCNNC(=O)c1ccncc1)NCc1ccccc1 [Nialamide] (20 µM),1.01
12,CC(C)OC(=O)C(C)(C)Oc1ccc(C(=O)c2ccc(Cl)cc2)cc1 [Fenofibrate] (20 µM),1.03
13,Cc1ccc2c(c1)c1c3n2CCNC3CCC1 (stereo unspecified) [Pirlindole mesylate] (20 µM),0.987
14,CC[N+](C)(C)Cc1ccccc1Br [Bretylium tosylate] (20 µM),0.973
15,COC(=O)[C@H](Cc1ccccc1)NC(=O)[C@H](CC(=O)O)NCCCc1ccc(OC)c(O)c1 [Advantame] (50 µM),0.973
